Bioassay records from PubChem.
SENP8 block-1 = human SENP8 protease inhibitors, primary screen, biochemical, fluorescence, Nedd8 protein substrate, uHTS; recombinant SENP8; actives 0.64% (n = 360,000); AID 602440, 2012; inhibition, % at 20 µM; in the data active means inhibition mostly above about 40%, no sharp cut-off; inactive means mostly below about 27%
C8 TRAIL sens = viability loss with TRAIL in NB7+C8 cells, primary screen, TRAIL sensitizer project, cell-based, ATPlite luminescence; AID 624354, 2012; inhibition (viability loss, TRAIL sensitization), % at 10 µM; actives 1% (n = 360,000);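 active means compounds causing at least 50% loss of cell viability in the single-dose screen, relative to plate controls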
SENP6 block = SENP6 protease inhibitors, primary screen, biochemical, luminescence, uHTS; Sentrin-specific protease 6 (Homo sapiens), Q9GZR1; Recombinant SENP6 catalytic domain, aminoluciferin luminescence; inhibition, % at 10 µM; actives 1.8% (n = 330,000); AID 2599, 2010;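 active means inhibition above about 50% at the single tested dose, limit read from the data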
Target sequence (Q9GZR1 628-1112 limits assumed): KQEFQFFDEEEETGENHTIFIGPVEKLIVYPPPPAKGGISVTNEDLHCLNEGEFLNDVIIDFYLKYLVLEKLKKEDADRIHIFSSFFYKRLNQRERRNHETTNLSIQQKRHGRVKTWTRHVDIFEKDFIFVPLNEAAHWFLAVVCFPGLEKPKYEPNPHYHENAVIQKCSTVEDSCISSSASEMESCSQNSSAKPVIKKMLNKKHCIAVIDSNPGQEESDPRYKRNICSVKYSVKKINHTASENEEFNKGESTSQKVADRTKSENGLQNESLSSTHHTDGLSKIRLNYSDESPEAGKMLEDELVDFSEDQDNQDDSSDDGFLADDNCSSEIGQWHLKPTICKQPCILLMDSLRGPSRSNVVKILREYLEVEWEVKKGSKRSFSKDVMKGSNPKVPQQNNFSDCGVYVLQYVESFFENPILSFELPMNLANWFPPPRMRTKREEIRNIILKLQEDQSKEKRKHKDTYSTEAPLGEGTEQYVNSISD
SENP7 inh = SENP7 protease inhibitors, primary screen, biochemical, luminescence, uHTS; recombinant SENP7, Z-RLRGG-aminoluciferin luminescence, 40 min; inhibition, % at 5 µM; actives 1.5% (n = 330,000); AID 434973, 2010;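 active means inhibition above about 50% at the single test dose, limit read from the data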
PPC-1+TRAIL kill = compounds killing PPC-1 cancer cells with TRAIL present, primary screen, TRAIL potentiator project, ATPLite luminescence, uHTS; PPC-1 cells + TRAIL, ATPLite viability luminescence; cell killing (% activity), % at 4 µM or 5 µM; actives 0.41% (n = 220,000); AID 1443, 2008;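 active means cell killing above 50% in the first pass at 4 µM, then a duplicate retest at 5 µM averaging 50% or more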
SENP8 block-2 = SENP8 protease inhibitors, primary screen, biochemical, luminescence. AID 2540, 2010. Sentrin-specific protease 8 (Homo sapiens), Q96LD8. actives 1.2% (n = 330,000). inhibition, % at 10 µM. purified SENP8, Z-RLRGG-aminoluciferin cleavage; in the data active means inhibition above about 50%
SENP8 conf-1 = SENP8 protease inhibitors, retest, confirmation, biochemical, luminescence, single concentration; shares compounds with SENP7 inh; Recombinant SENP8, Z-RLRGG-aminoluciferin luminescence, 60 min; inhibition, % at 12.5 µM; actives 40% (n = 6,200);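 active means mean inhibition across replicates above about 50%, limit read from the data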
SENP6 conf = SENP6 protease inhibitors, confirmation, biochemical, luminescence, single concentration | shares compounds with SENP7 inh | inhibition, % at 12.5 µM | AID 488915, 2010 | actives 58% (n = 6,200) | recombinant SENP6, Z-RLRGG-aminoluciferin luminescence
SENP7 confirm = SENP7 protease inhibitors, retest, confirmation, biochemical, luminescence, single concentration; inhibition, % at 12.5 µM; actives 69% (n = 6,200); shares compounds with SENP7 inh; recombinant SENP7, Z-RLRGG-aminoluciferin luminescence, 40 min
Casp3 select = caspase-3 protease inhibitors, confirmation, selectivity assay for SENP inhibitor project, biochemical, single concentration; inhibition, % at 12.5 µM; purified caspase-3, Z-DEVD-aminoluciferin luminescence, 60 min; actives 60% (n = 6,200); shares compounds with SENP7 inh; AID 488918, 2010;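 active means mean inhibition above about 50%, limit read from the data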
SENP luc ctr = interferes with luciferase luminescence in SENP counter-screen | shares compounds with SENP7 inh | Pre-incubated SENP8/Z-RLRGG-aminoluciferin, luciferase luminescence interference | inhibition, % at 12.5 µM | actives 39% (n = 6,200) | AID 488919;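 active means mean inhibition above about 50% when retested at one dose, limit read from the data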
SENP8 conf-2 = human SENP8 protease inhibitors, confirmation, biochemical, Nedd8 protein substrate, single concentration | shares compounds with SENP8 block-1 | actives 15% (n = 1,400) | inhibition, % at 25 µM | purified SENP8, Nedd8-AMC/pro-Nedd8 cleavage fluorescence, 30 min; in the data active means inhibition mostly above about 39%, no sharp cut-off; inactive means mostly below about 34%
Numbers stand for hits; 0 = inactive; - = no result shown. Compounds with a hit are over-represented: about 3% of the library has one in this group of screens.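 How the source made its calls, unless noted: active means mean inhibition above about 50% in the one-dose retest (limit read from the data); inactive means the rest.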

SMILES	SENP8 block-1	C8 TRAIL sens	SENP6 block	SENP7 inh	PPC-1+TRAIL kill	SENP8 block-2	SENP8 conf-1	SENP6 conf	SENP7 confirm	Casp3 select	SENP luc ctr	others
CCC(C)N1C(=O)NC(=O)C2(Cc3c(ccc4ccccc34)N(C)C2)C1=O (centres undefined)	0	0	76	0	0	0	0	0	0	0	0
O=[N+]([O-])c1ccc(NC2CCN(Cc3ccccc3)CC2)c2ccncc12	40	0	66	0	-	0	0	0	0	0	0	SENP8 conf-2=0
Cc1cc(N=Nc2ccccc2C)ccc1N	55	0	90	86	-	76	81	82	96	0	86
O=C(CCCc1ccccc1)NCCc1cnc[nH]1	0	0	0	0	-	0	-	-	-	-	-
COc1ccc(-c2cc(=Nc3ccccc3)c3cc(C)ccc3o2)cc1	0	0	69	68	0	0	0	0	0	0	0
O=[N+]([O-])/C=C1/NCCN1Cc1ccc(Cl)nc1	0	0	0	0	0	0	-	-	-	-	-
CC(C)OCCCNC(=O)c1c(N)n(CC2CCCO2)c2nc3ccccc3nc12 (centres undefined)	0	0	94	66	0	92	0	0	0	0	0
CCCCn1c(N)c(C(=O)OCCOC)c2nc3ccccc3nc21	0	0	0	0	0	0	-	-	-	-	-
COc1cc(C(c2c(C)[nH]n(-c3ccccc3)c2=O)c2c(C)[nH]n(-c3ccccc3)c2=O)cc(OC)c1OC	80	0	59	64	-	0	0	0	0	0	0
Fc1cccc(F)c1-c1nc(-c2ccc(Cl)cc2)no1	0	0	71	61	0	65	0	66	63	0	0
Cc1ccc2c(c1N)C(=O)c1ccccc1C2=O	0	0	65	62	-	63	0	0	50	0	0
c1ccc2c(c1)CSc1ccccc1C2C1=NCCN1 (centres undefined)	0	0	0	0	0	0	-	-	-	-	-
CCCCn1c(NS(=O)(=O)c2ccc(C)cc2)c(C(=O)OCC)c2nc3ccccc3nc21	0	0	93	0	0	62	0	0	0	0	0
CCCNC(=O)c1c(N)n(CC2CCCO2)c2nc3ccccc3nc12 (centres undefined)	0	0	94	79	0	94	0	56	0	0	0
COC(=O)C1=C(c2ccc(OC(F)(F)F)cc2)C[C@@H]2CC[C@H]1N2C(=O)NCCc1ccccc1	0	0	0	0	-	0	-	-	-	-	-
O=c1[nH]c(=S)n(-c2ccccc2F)c(O)c1C=NCCN1CCNCC1	0	0	0	0	-	0	-	-	-	-	-
O=C(Nc1ccc(Cl)cc1)Nc1nccs1	0	0	68	52	0	0	50	50	77	0	0
CN(C)C(=O)Oc1ccc(-c2cn3cc(Cl)ccc3n2)cc1	0	76	0	94	54	91	0	93	102	97	0
CN(C)c1ccc(/C=C/C=C/c2sc3ccccc3[n+]2C)cc1	0	0	0	0	0	0	-	-	-	-	-
O=C(c1ccc2nc(-c3ccco3)c(-c3ccco3)nc2c1)N1CCC2(CC1)OCCO2	0	0	82	0	0	0	0	0	0	0	0
COc1ccc(OC)c(C(O)C2CCCCN2)c1 (centres undefined)	0	0	0	0	-	0	-	-	-	-	-
COc1ccc(C(CNC(=O)CCc2ccsc2)N(C)C)cc1 (centres undefined)	0	0	0	0	-	0	-	-	-	-	-
CN(C(=O)COC(=O)c1cn(C)c2ccccc12)C1CCCCC1	0	0	0	0	-	0	-	-	-	-	-
COc1ccc(-n2c(/C=C/c3ccc(O)cc3)nc3ccccc3c2=O)cc1	0	0	0	0	-	0	-	-	-	-	-
Brc1ccc2c(c1)CN(CC1CCCCC1)Cc1cnnn1-2	0	0	-	-	-	-	-	-	-	-	-
SMILES	SENP8 block-1	C8 TRAIL sens	SENP6 block	SENP7 inh	PPC-1+TRAIL kill	SENP8 block-2	SENP8 conf-1	SENP6 conf	SENP7 confirm	Casp3 select	SENP luc ctr	others
CC(C)OC(=O)c1c(N)n(CC2CCCO2)c2nc3ccccc3nc12 (centres undefined)	0	0	51	0	0	0	0	0	0	0	0
CC(=O)OC(C)(C)/C=C/C(=O)C(C)(O)C1C(O)CC2(C)C3CC=C4C(CC(O)C(=O)C4(C)C)C3(C)C(=O)CC12C (centres undefined)	0	0	-	-	-	-	-	-	-	-	-
O=C1NCN(c2ccccc2)C12CCN(C(c1cccs1)c1nnnn1Cc1ccccc1)CC2 (centres undefined)	0	0	-	-	-	-	-	-	-	-	-
O=c1[nH]c(=S)[nH]c(O)c1N=Nc1ccc(SC(F)F)cc1	0	0	100	83	0	91	81	95	89	95	62
CCN(CC)C(=O)c1ccc(NC(=O)c2cccc(F)c2)cc1	0	0	62	65	0	0	57	54	83	82	53
CCOC(=O)CNC(=S)N1CC2C[C@@H](C1)Cn1c2cccc1=O	0	0	0	0	-	0	-	-	-	-	-
O=C1NC(=O)N(Cc2ccc(F)cc2)C(=O)/C1=C\c1ccc(N2CCCC2)cc1	0	0	0	0	0	0	-	-	-	-	-
CC(C)c1ccc(N=Nc2c(O)[nH]c(=O)[nH]c2=O)cc1	0	0	0	0	0	0	-	-	-	-	-
CCOC(=O)CC1c2ccccc2-n2nncc2CN1Cc1ccc(OC)cc1 (centres undefined)	0	0	-	-	-	-	-	-	-	-	-
CCCCn1c(NC(=O)c2ccco2)c(C(=O)OCC)c2nc3ccccc3nc21	0	0	84	0	0	62	75	89	71	0	0
